From PubChem BioAssay (EPA / NIEHS) come the findings set out here.

Where “and” joins values, the source holds several entries; their conditions need not be identical. Equal entries are not always repeated. Where a structure was tested more than once in an assay, its records may differ in their call. Calls of active or inactive are those of the source. Rule for the calls: active = hit-call score of the fitted dose curve at least 0.9, where 1 is the maximum; inactive = score below 0.9.

Assay [1] in a line: ATG_E_Box_CIS: Attagene CIS-FACTORIAL HepG2 Assay for human Enhancer Box (E-box) (AID 2282936). The conditions noted are these: HepG2 E-box cis-reporter transcription, actives raise or lower the signal. Put shortly: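 Endogenous transcription factor activity was sensed in human HepG2 liver cells through transfected cis-promoter reporter units. After 24 h of dosing, total RNA was reverse-transcribed and reporter cDNA resolved by capillary electrophoresis.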

Assay [2] is described as follows: ATG_M_61_CIS: Attagene CIS-FACTORIAL HepG2 Assay for M61 Transcription Factor (Internal Marker) (AID 2282937). The conditions noted are these: HepG2 Attagene CIS-FACTORIAL M61 internal marker reporter; actives raise or lower the signal. The procedure, abridged:
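Using transiently transfected HepG2 liver cells, reporter transcript levels were assessed 24 h post-dosing by RT-PCR and capillary electrophoresis. Changes in either direction were fitted relative to DMSO controls.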

The nature of assay [3]: ATG_EGR_CIS: Attagene CIS-FACTORIAL HepG2 Assay for human Early Growth Response 1 (EGR1) (AID 2282938). The conditions noted are these: HepG2 Attagene CIS-FACTORIAL EGR reporter mRNA; actives raise or lower the signal. The procedure, abridged: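 Fluorescent capillary-electrophoresis signal of reporter cDNA fragments serves as read-out. HepG2 cells bear transiently transfected cis-promoter reporter units and are exposed 24 h; gain- or loss-of-signal is fitted against DMSO.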

Assay [4] is described as follows: ATG_M_19_CIS: Attagene CIS-FACTORIAL HepG2 Assay for M19 Transcription Factor (Internal Marker) (AID 2282939). The conditions noted are these: HepG2 Attagene CIS-FACTORIAL M19 internal marker reporter; actives raise or lower the signal. The procedure, abridged: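 HepG2 cells transiently transfected with cis-regulated multiple reporter transcription units were dosed for 24 h; reporter mRNA was quantified by RT-PCR, 6-FAM primer-extension labelling, HpaI digestion and capillary electrophoresis, with bidirectional fitting against DMSO baseline.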

The nature of assay [5]: ATG_ERE_CIS: Attagene CIS-FACTORIAL HepG2 Assay for Estrogen Response Element (ERE) (AID 2282940). Conditions: HepG2 ERE cis-reporter, Attagene RNA transcript; actives raise or lower the signal. The procedure, abridged: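 HepG2 cells transiently transfected with cis-promoter-driven multiplexed reporter transcription units report endogenous TF activity. After 24 h compound exposure, reporter mRNA is quantified by RT-PCR with capillary electrophoresis fluorescence; bidirectional fitting versus DMSO baseline.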

Assay [6] can be described thus: ATG_Ets_CIS: Attagene CIS-FACTORIAL HepG2 Assay for human Erythroblast Transformation Specific (ETS) (AID 2282941). Conditions: HepG2 ETS cis-reporter transcription; AC50: actives raise or lower the signal unless noted; outcome: actives raise or lower the signal unless noted. Put shortly: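 Cis-regulated reporter mRNA induction in HepG2 (transient transfection), 24 h exposure, RT-PCR plus capillary electrophoresis detection; DMSO serves as negative control and baseline.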

Assay [7] addresses Hepatocyte nuclear factor 3-beta (Homo sapiens) (UniProt Q9Y261). Put plainly: ATG_FoxA2_CIS: Attagene CIS-FACTORIAL HepG2 Assay for human Forkhead box A2 (FOXA2) (AID 2282942). The conditions noted are these: HepG2 cis-reporter transcription factor activity, 24 h; actives raise or lower the signal. The procedure, abridged:
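Fluorescence signal of reporter cDNA fragments, separated by capillary electrophoresis, reflects endogenous transcription factor activity in transfected HepG2 after 24 h. Both increases and decreases fitted against DMSO.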

The nature of assay [8]: ATG_FoxO_CIS: Attagene CIS-FACTORIAL HepG2 Assay for human Forkhead box O (FoxO) (AID 2282943). Conditions: HepG2 Attagene cis-reporter, FoxO element, mRNA; actives raise or lower the signal. The procedure, abridged:
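Values reflect reporter mRNA induction or loss in HepG2 cells 24 h post-dosing, fitted bidirectionally with DMSO as negative control and baseline. Detection used RT-PCR and fluorescence capillary electrophoresis.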

Assay [9] is described as follows: ATG_GATA_CIS: Attagene CIS-FACTORIAL HepG2 Assay for human GATA Binding Protein (AID 2282944). Conditions: HepG2 GATA cis-element reporter, Attagene multiplex mRNA; actives raise or lower the signal. The procedure, abridged:
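HepG2 cells transiently transfected with multiplexed cis-element reporter units reflecting endogenous transcription factor activity; reporter mRNA measured after 24 h dosing by RT-PCR, 6-FAM labeling, HpaI digestion and capillary electrophoresis. Bidirectional fitting versus DMSO baseline.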

Assay [10] in a line: ATG_GLI_CIS: Attagene CIS-FACTORIAL HepG2 Assay for human Zinc Finger Protein GLI1 (AID 2282945). The conditions noted are these: HepG2, Attagene cis-factorial reporter mRNA, GLI element; actives raise or lower the signal. The procedure, abridged: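 HepG2 cells transiently transfected with cis-promoter multiplexed reporter units report endogenous transcription factor activity. After 24 h chemical exposure, reporter mRNA was quantified by RT-PCR, 6-FAM labelling, HpaI digestion and capillary electrophoresis, with bidirectional fitting against DMSO.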

Assay [11] has as its target Bile acid receptor (Homo sapiens) (UniProt Q96RI1). Put plainly: ATG_IR1_CIS: Attagene CIS-FACTORIAL HepG2 Assay for human Nuclear Receptor Subfamily 1 Group H Member 4 (NR1H4), IR1 submotif (AID 2282946). The conditions noted are these: IR1 reporter transcription, actives raise or lower the signal. The procedure, abridged: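 Readout: reporter transcript levels by RT-PCR with fluorescent capillary electrophoresis, from HepG2 cells transiently transfected with multiplexed cis-regulated reporters and dosed 24 h. Gain- or loss-of-signal fitted versus DMSO negative control.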

Assay [12] is described as follows: ATG_GRE_CIS: Attagene CIS-FACTORIAL HepG2 Assay for human Glucocorticoid Response Elements (GRE) (AID 2282947). The conditions noted are these: HepG2 GRE cis-reporter, Attagene multiplex mRNA; AC50: actives raise or lower the signal unless noted; outcome: actives raise or lower the signal unless noted. Put shortly: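 Cells (HepG2) bearing transfected cis-promoter reporter transcription units were treated with chemical for 24 hours. Reporter mRNA was measured via RT-PCR with capillary electrophoresis, and activity was fitted in both directions relative to DMSO.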

Assay [13] can be described thus: ATG_ISRE_CIS: Attagene CIS-FACTORIAL HepG2 Assay for human Interferon Regulatory Factor 1 (IRF1) binding to an Interferon-Stimulated Response Element (ISRE) (AID 2282948). Conditions: HepG2 ISRE cis-reporter (Attagene), mRNA transcription readout; actives raise or lower the signal. Put shortly: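 Multiplexed mRNA reporter readout in human liver HepG2 cells: cis-element-driven reporters transfected, compound added for 24 h, transcripts amplified, fluorescently labelled and sized by capillary electrophoresis; curve fitting bidirectional against DMSO.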

The nature of assay [14]: ATG_M_32_CIS: Attagene CIS-FACTORIAL HepG2 Assay for M32 Transcription Factor (Internal Marker) (AID 2282949).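 Note: background control marker of the multiplexed CIS panel rather than a real target.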 The conditions noted are these: HepG2 Attagene cis-factorial M32 reporter, mRNA; actives raise or lower the signal. The procedure, abridged:
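HepG2 transfectants (cis-regulated reporter transcription units) dosed 24 h. Reporter mRNA by RT-PCR plus CE, analysed as gain or loss relative to DMSO.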

Assay [15] in a line: ATG_M_06_CIS: Attagene CIS-FACTORIAL HepG2 Assay for M06 Transcription Factor (Internal Marker) (AID 2282950). The conditions noted are these: HepG2 Attagene CIS-FACTORIAL M06 internal marker reporter; actives raise or lower the signal. Put shortly:
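HepG2 cells transiently transfected with cis-regulated multiple reporter transcription units were exposed to chemical for 24 h; reporter mRNA was quantified by RT-PCR, 6-FAM primer labelling, HpaI digestion and capillary electrophoresis, fitted bidirectionally against DMSO.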

For assay [16], the target named is Hypoxia-inducible factor 1-alpha (Homo sapiens) (UniProt Q16665). Nature of the assay: ATG_HIF1a_CIS: Attagene CIS-FACTORIAL HepG2 Assay for human Hypoxia Inducible Factor 1 (HIF1A) (AID 2282951). The conditions noted are these: HepG2 Attagene cis-factorial HIF1a reporter transcription; actives raise or lower the signal. Put shortly: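 Endogenous-TF cis reporter readout, human HepG2 cells, 24 h incubation; mRNA detected via RT-PCR and capillary electrophoresis fluorescence; DMSO-normalised bidirectional fitting.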

For assay [17], the target named is Hepatocyte nuclear factor 6 (Homo sapiens) (UniProt Q9UBC0). Nature of the assay: ATG_HNF6_CIS: Attagene CIS-FACTORIAL HepG2 Assay for human Hepatocyte Nuclear Factor 6 (HNF6) (AID 2282952). Conditions: HepG2 Attagene cis-factorial HNF6 reporter transcription; actives raise or lower the signal. The procedure, abridged: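 Readout: fluorescent reporter-transcript fragments resolved by capillary electrophoresis after RT-PCR, reflecting endogenous factor activity in transfected HepG2. Exposure 24 h. Gain or loss of signal fitted bidirectionally against DMSO.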

For assay [18], the target named is Heat shock factor protein 1 (Homo sapiens) (UniProt Q00613). Nature of the assay: ATG_HSE_CIS: Attagene CIS-FACTORIAL HepG2 Assay for human Heat Shock Transcription Factor 1 (HSE) (AID 2282953). Conditions: HepG2 HSE cis-reporter, Attagene RNA transcription; actives raise or lower the signal. The procedure, abridged: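 HepG2 cells transiently transfected with multiple reporter transcription units under cis-regulatory promoter control, measuring endogenous transcription factor activity. After 24 h chemical exposure, reporter mRNA quantified by RT-PCR, fluorescent labelling, HpaI digestion and capillary electrophoresis; bidirectional fit versus DMSO.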

A short description of assay [19]: ATG_MRE_CIS: Attagene CIS-FACTORIAL HepG2 Assay for human Metal Responsive Element (MRE) (AID 2282954). The conditions noted are these: HepG2 MRE cis-reporter transcription, Attagene multiplex; actives raise or lower the signal. The procedure, abridged: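 Cells were transfected with cis-promoter reporter transcription units, then dosed for 24 h. RNA was reverse-transcribed, amplified, fluorescently labelled and resolved by capillary electrophoresis, and activity was fitted in both directions relative to DMSO.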

A short description of assay [20]: ATG_PBREM_CIS: Attagene CIS-FACTORIAL HepG2 Assay for human Phenobarbital-responsive Enhancer Module (PBREM) (AID 2282955). The conditions noted are these: HepG2 PBREM cis-reporter, Attagene multiplexed transcription; actives raise or lower the signal. Put shortly: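 Readout: reporter mRNA, fluorescent RT-PCR fragments separated by capillary electrophoresis. System: HepG2 transiently transfected with cis-regulated reporter units. Exposure: 24 h. Analysis: bidirectional, DMSO baseline.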

Sequence of Hypoxia-inducible factor 1-alpha (Homo sapiens) (Q16665 whole entry, looked up): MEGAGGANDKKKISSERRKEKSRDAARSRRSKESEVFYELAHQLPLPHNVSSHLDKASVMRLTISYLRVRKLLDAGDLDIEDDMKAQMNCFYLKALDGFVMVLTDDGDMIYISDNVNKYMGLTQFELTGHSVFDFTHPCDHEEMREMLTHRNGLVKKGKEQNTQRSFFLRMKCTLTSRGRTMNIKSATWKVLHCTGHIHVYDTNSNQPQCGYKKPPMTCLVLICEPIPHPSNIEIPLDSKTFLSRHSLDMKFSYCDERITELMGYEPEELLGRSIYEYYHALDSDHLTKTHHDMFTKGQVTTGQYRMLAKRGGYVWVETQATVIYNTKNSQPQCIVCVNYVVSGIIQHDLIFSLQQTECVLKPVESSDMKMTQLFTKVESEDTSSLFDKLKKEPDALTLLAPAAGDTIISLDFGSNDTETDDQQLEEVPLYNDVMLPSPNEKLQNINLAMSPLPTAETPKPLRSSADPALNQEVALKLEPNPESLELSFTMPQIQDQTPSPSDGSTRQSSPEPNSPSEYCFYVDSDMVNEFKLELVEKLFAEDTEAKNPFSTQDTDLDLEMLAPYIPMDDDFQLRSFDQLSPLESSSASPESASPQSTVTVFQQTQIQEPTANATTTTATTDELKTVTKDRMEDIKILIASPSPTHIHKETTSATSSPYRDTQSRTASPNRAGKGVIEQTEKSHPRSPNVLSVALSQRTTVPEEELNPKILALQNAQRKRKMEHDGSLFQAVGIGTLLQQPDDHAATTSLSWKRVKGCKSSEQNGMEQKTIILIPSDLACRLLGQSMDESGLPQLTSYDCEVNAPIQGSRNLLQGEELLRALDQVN
Sequence of Hepatocyte nuclear factor 3-beta (Homo sapiens) (Q9Y261 whole entry, looked up, the tested form may be a part): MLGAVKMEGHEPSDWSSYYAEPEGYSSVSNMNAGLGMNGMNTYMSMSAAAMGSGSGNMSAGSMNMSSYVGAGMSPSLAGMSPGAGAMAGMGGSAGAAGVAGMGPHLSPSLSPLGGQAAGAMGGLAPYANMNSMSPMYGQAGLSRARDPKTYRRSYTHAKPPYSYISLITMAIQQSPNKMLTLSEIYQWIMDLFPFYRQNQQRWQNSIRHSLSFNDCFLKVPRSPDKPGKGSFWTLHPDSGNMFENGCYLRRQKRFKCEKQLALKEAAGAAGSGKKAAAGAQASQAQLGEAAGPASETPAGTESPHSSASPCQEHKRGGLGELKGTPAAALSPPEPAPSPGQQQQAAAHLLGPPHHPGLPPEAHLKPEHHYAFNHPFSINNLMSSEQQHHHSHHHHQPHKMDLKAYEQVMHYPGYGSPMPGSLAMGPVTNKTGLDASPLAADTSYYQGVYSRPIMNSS
Sequence of Hepatocyte nuclear factor 6 (Homo sapiens) (Q9UBC0 whole entry, looked up, the tested form may be a part): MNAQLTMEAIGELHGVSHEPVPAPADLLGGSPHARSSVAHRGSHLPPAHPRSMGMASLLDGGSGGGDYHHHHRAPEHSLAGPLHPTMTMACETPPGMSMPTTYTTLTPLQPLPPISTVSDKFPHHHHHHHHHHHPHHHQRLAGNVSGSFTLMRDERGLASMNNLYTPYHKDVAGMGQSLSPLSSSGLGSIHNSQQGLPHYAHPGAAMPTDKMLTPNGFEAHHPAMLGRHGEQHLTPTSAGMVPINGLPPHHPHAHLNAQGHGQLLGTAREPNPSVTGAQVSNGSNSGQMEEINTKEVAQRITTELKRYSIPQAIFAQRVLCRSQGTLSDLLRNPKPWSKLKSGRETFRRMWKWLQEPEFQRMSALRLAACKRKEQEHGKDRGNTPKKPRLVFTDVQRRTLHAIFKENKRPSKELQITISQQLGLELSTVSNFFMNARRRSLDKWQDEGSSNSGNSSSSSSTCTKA
Sequence of Bile acid receptor (Homo sapiens) (Q96RI1 whole entry, looked up): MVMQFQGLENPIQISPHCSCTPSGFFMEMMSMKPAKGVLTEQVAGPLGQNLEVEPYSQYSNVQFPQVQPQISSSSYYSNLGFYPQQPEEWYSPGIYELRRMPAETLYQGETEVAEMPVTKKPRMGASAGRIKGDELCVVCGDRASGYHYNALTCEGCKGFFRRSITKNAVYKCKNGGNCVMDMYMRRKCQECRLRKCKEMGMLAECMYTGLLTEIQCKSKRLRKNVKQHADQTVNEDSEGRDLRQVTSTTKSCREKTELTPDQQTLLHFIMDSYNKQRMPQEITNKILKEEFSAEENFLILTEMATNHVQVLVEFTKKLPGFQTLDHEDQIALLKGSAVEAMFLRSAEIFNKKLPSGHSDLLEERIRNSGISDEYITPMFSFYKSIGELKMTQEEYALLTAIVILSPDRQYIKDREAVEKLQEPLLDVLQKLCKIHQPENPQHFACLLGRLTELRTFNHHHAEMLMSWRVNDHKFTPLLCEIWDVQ
Sequence of Heat shock factor protein 1 (Homo sapiens) (Q00613 whole entry, looked up): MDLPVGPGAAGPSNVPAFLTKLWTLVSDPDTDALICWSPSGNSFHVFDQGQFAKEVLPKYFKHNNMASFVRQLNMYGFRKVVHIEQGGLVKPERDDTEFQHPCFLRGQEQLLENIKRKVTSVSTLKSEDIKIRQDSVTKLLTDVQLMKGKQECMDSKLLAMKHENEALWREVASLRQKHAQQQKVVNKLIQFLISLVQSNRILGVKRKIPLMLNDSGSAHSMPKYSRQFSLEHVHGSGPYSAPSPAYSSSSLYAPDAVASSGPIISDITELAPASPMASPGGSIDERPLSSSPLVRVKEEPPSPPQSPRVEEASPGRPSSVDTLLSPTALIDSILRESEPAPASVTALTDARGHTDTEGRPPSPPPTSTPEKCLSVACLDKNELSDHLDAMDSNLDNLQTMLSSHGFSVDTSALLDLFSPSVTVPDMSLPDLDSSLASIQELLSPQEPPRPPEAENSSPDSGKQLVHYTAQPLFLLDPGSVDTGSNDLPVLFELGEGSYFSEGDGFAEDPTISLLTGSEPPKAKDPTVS

Consider `Oc1cccc2c(O)cccc12`, for which the results for the AC50 in [1], in assay [5] and in [7] were 27.3 µM (active), 12.3 µM (active) and 0.0859 µM (active), respectively. The call in assay [2], in [3], in assay [4], in assay [6], in [8] and in assay [9] was inactive. Moreover, the compound was called inactive in [10], in assay [11], in [12], in assay [13], in [14] and in assay [15]. Also, the compound was classed as inactive in [16], in [17], in assay [18], in assay [19] and in assay [20].

For `C=C(c1ccc(C(=O)O)cc1)c1cc2c(cc1C)C(C)(C)CCC2(C)C`, the half-maximal activity concentration (AC50) in assay [1] is 19 µM (active); in assay [3], 11.1 µM (active); in [4], 34.1 µM (active); in [5], 0.0545 µM (active); in assay [9], 35.6 µM (active); in [10], 28.6 µM (active). In addition, the AC50 in assay [13] was 16.8 µM (active); in [14], 32.2 µM (active); in assay [18] it was 16.2 µM (active) and 27.9 µM (active); in assay [20], 30.3 µM (active). The outcome in [1], in [2], in assay [3], in [4], in assay [5] and in assay [6] was inactive. In addition, the outcome in assay [7], in assay [8], in [9], in assay [10], in [12] and in [13] was inactive. For the same compound, the compound was called inactive in [14], in assay [15], in [16], in [17] and in assay [20].

On to `Cc1ccccc1OCC(=O)O`, for which the outcome in assay [1], in assay [2], in [3], in [4], in assay [5] and in assay [6] was inactive. Moreover, the compound was classed as inactive in assay [8], in assay [9], in assay [10], in [11], in assay [12] and in [13]. For the same compound, the call in assay [14], in assay [15], in assay [16], in [17], in [18] and in assay [19] was inactive. Also, the outcome in [20] was inactive. In addition, the concentration at half-maximal activity (AC50) in assay [7] was 26 µM (active).

For the compound `C=CC(F)(F)C(F)(F)C(F)(F)C(F)(F)F`, the outcome in [1], in assay [2], in assay [3], in assay [4], in assay [5] and in [6] was inactive. Further, the outcome in assay [7], in assay [8], in assay [9], in [10], in [11] and in [12] was inactive. Moreover, the outcome in assay [13], in assay [14], in assay [15], in assay [16], in assay [17] and in assay [18] was inactive. The outcome in assay [19] and in assay [20] was inactive.

Regarding `CCCCCCCCCCCCCCCC(=O)OC`, the result in assay [1], in [2], in [3], in assay [4], in [5] and in [6] was inactive. Further, the outcome in assay [7], in assay [8], in assay [9], in assay [10], in [11] and in [12] was inactive. Besides, the result in assay [13], in assay [14], in assay [15], in assay [16], in assay [17] and in assay [18] was inactive. Also, the compound was classed as inactive in [19] and in assay [20].

Consider `CC(=O)Nc1ccc(S(N)(=O)=O)cc1`, for which the outcome in [1], in assay [2], in assay [3], in [4], in assay [5] and in [6] was inactive. For the same compound, the call in assay [7], in [8], in [9], in assay [10], in assay [11] and in [12] was inactive. Besides, the compound was called inactive in [13], in assay [14], in assay [15], in assay [16], in assay [17] and in assay [18]. Further, the compound was called inactive in assay [19] and in assay [20].

As a reminder, the AC50 is the concentration at which the activity in the assay is half-maximal.
